# The full list was thinned out, with the strongest signals kept by preference.
# B1: MFG-E8 (Mus musculus), P21956 (protein)
# chain: MQVSRVLAALCGMLLCASGLFAASGDFCDSSLCLNGGTCLTGQDNDIYCLCPEGFTGLVCNETERGPCSPNPCYNDAKCLVTLDTQRGDIFTEYICQCPVGYSGIHCETETNYYNLDGEYMFTTAVPNTAVPTPAPTPDLSNNLASRCSTQLGMEGGAIADSQISASSVYMGFMGLQRWGPELARLYRTGIVNAWTASNYDSKPWIQVNLLRKMRVSGVMTQGASRAGRAEYLKTFKVAYSLDGRKFEFIQDESGGDKEFLGNLDNNSLKVNMFNPTLEAQYIKLYPVSCHRGCTLRFELLGCELHGCSEPLGLKNNTIPDSQMSASSSYKTWNLRAFGWYPHLGRLDNQGKINAWTAQSNSAKEWLQVDLGTQRQVTGIITQGARDFGHIQYVASYKVAHSDDGVQWTVYEEQGSSKVFQGNLDNNSHKKNIFEKPFMARYVRVLPVSWHNRITLRLELLGC
# Tests used:
# Assay in all cases: glycan array binding signal (z-score within array); higher = stronger binding
# Conditions in all cases: glycan notation: IUPAC condensed, linker removed
# [1] = target: Fuc(a1-2)Gal(b1-3)GalNAc(a1-3)[Fuc(a1-2)]Gal(b1-4)GlcNAc
# How it was run: (§1)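 Columns mapping to the same glycan were averaged after glycan names were converted to IUPAC-condensed notation. The data come from 3228 arrays in the Consortium for Functional Glycomics database, limited to those with an available protein sequence. Binding is reported as a within-array Z-score averaged across arrays of one protein sequence and across linkers.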
# [2] = target: Fuc(a1-2)Gal(b1-4)GlcNAc(b1-2)[Fuc(a1-2)Gal(b1-4)GlcNAc(b1-4)]Man(a1-3)[Fuc(a1-2)Gal(b1-4)GlcNAc(b1-2)Man(a1-6)]Man(b1-4)GlcNAc(b1-4)GlcNAc
# How it was run: as §1
# [3] = target: Fuc(a1-2)Gal6S(b1-3)GlcNAc6S
# How it was run: as §1
# [4] = target: Fuc(a1-2)[Gal(a1-3)]Gal(b1-4)[Fuc(a1-3)]GlcNAc(b1-3)GalNAc
# How it was run: as §1
# [5] = target: Fuc(a1-2)[GalNAc(a1-3)]Gal(b1-4)[Fuc(a1-3)]GlcNAc(b1-3)GalNAc
# How it was run: as §1
# [6] = target: Fuc(a1-3)[Gal(b1-4)]GlcNAc(b1-4)Gal(b1-4)[Fuc(a1-3)]GlcNAc
# How it was run: as §1
# [7] = target: Gal(a1-2)Gal
# How it was run: as §1
# [8] = target: Gal(a1-3)Gal(b1-3)GlcNAc
# How it was run: as §1
# [9] = target: Gal(a1-4)Gal(b1-3)GlcNAc(b1-2)Man(a1-3)[Gal(a1-4)Gal(b1-3)GlcNAc(b1-2)Man(a1-6)]Man(b1-4)GlcNAc(b1-4)GlcNAc
# How it was run: as §1
# [10] = target: Gal(b1-3)GalNAc(a1-3)[Fuc(a1-2)]Gal(b1-4)GlcNAc
# How it was run: as §1
# [11] = target: Gal(b1-3)GalNAc(b1-4)Gal(b1-4)Glc
# How it was run: as §1
# [12] = target: Gal(b1-3)GlcNAc(b1-3)Gal(b1-4)GlcNAc(b1-3)Gal(b1-4)GlcNAc(b1-2)[Gal(b1-3)GlcNAc(b1-3)Gal(b1-4)GlcNAc(b1-3)Gal(b1-4)GlcNAc(b1-6)]Man(a1-6)[Gal(b1-3)GlcNAc(b1-3)Gal(b1-4)GlcNAc(b1-3)Gal(b1-4)GlcNAc(b1-2)Man(a1-3)]Man(b1-4)GlcNAc(b1-4)[Fuc(a1-6)]GlcNAc
# How it was run: as §1
# [13] = target: Gal(b1-4)GlcNAc(b1-3)Gal(b1-4)GlcNAc(b1-2)Man(a1-3)[Gal(b1-4)GlcNAc(b1-3)Gal(b1-4)GlcNAc(b1-2)Man(a1-6)]Man(b1-4)GlcNAc(b1-4)GlcNAc
# How it was run: as §1
# [14] = target: Gal(b1-4)GlcNAc(b1-3)Gal(b1-4)GlcNAc(b1-3)Gal(b1-4)GlcNAc(b1-3)Gal(b1-4)GlcNAc(b1-3)Gal(b1-4)GlcNAc(b1-2)[Gal(b1-4)GlcNAc(b1-3)Gal(b1-4)GlcNAc(b1-3)Gal(b1-4)GlcNAc(b1-3)Gal(b1-4)GlcNAc(b1-3)Gal(b1-4)GlcNAc(b1-6)]Man(a1-6)[Gal(b1-4)GlcNAc(b1-3)Gal(b1-4)GlcNAc(b1-3)Gal(b1-4)GlcNAc(b1-3)Gal(b1-4)GlcNAc(b1-3)Gal(b1-4)GlcNAc(b1-2)Man(a1-3)]Man(b1-4)GlcNAc(b1-4)[Fuc(a1-6)]GlcNAc
# How it was run: as §1
# [15] = target: Gal(b1-4)GlcNAc(b1-6)Gal(b1-4)GlcNAc
# How it was run: as §1
# [16] = target: Gal3S(b1-4)GlcNAc
# How it was run: as §1
# [17] = target: Gal3S6S(b1-4)GlcNAc6S
# How it was run: as §1
# [18] = target: Gal4S(b1-4)GlcNAc
# How it was run: as §1
# [19] = target: Gal6P(b1-4)GlcNAc
# How it was run: as §1
# [20] = target: Gal6S(b1-3)GlcNAc6S
# How it was run: as §1
# [21] = target: Gal6S(b1-4)GlcNAc6S
# How it was run: as §1
# [22] = target: GalNAc(b1-4)GlcNAc(b1-2)Man
# How it was run: as §1
# [23] = target: GalNAc3S(b1-4)[Fuc(a1-3)]GlcNAc
# How it was run: as §1
# [24] = target: GalNAc4S6S(b1-4)GlcNAc
# How it was run: as §1
# [25] = target: Glc(a1-6)Glc(a1-6)Glc(a1-6)Glc
# How it was run: as §1
# [26] = target: Glc(b1-6)Glc
# How it was run: as §1
# [27] = target: GlcNAc(a1-4)Gal(b1-4)GalNAc
# How it was run: as §1
# [28] = target: GlcNAc(b1-2)Gal(b1-3)GalNAc
# How it was run: as §1
# [29] = target: GlcNAc(b1-3)Gal(b1-4)GlcNAc(b1-2)[GlcNAc(b1-3)Gal(b1-4)GlcNAc(b1-6)]Man(a1-6)[GlcNAc(b1-3)Gal(b1-4)GlcNAc(b1-2)Man(a1-3)]Man(b1-4)GlcNAc(b1-4)GlcNAc
# How it was run: as §1
# [30] = target: GlcNAc(b1-3)Gal(b1-4)GlcNAc(b1-3)Gal(b1-4)GlcNAc(b1-2)[GlcNAc(b1-3)Gal(b1-4)GlcNAc(b1-3)Gal(b1-4)GlcNAc(b1-6)]Man(a1-6)[GlcNAc(b1-3)Gal(b1-4)GlcNAc(b1-3)Gal(b1-4)GlcNAc(b1-2)Man(a1-3)]Man(b1-4)GlcNAc(b1-4)[Fuc(a1-6)]GlcNAc
# How it was run: as §1
binder,measurement,setting,value
B1,glycan array binding signal (z-score),[1],0.179
same,glycan array binding signal (z-score),[2],0.01
same,glycan array binding signal (z-score),[3],8.57
same,glycan array binding signal (z-score),[4],2.33
same,glycan array binding signal (z-score),[5],1.65
same,glycan array binding signal (z-score),[6],-0.206
same,glycan array binding signal (z-score),[7],0.39
same,glycan array binding signal (z-score),[8],-0.404
same,glycan array binding signal (z-score),[9],-0.165
same,glycan array binding signal (z-score),[10],-0.266
same,glycan array binding signal (z-score),[11],-0.553
same,glycan array binding signal (z-score),[12],0.221
same,glycan array binding signal (z-score),[13],2.48
same,glycan array binding signal (z-score),[14],-0.342
same,glycan array binding signal (z-score),[15],-0.115
same,glycan array binding signal (z-score),[16],-0.46
same,glycan array binding signal (z-score),[17],2.81
same,glycan array binding signal (z-score),[18],-0.4
same,glycan array binding signal (z-score),[19],1.22
same,glycan array binding signal (z-score),[20],3.04
same,glycan array binding signal (z-score),[21],2.98
same,glycan array binding signal (z-score),[22],-0.038
same,glycan array binding signal (z-score),[23],0.832
same,glycan array binding signal (z-score),[24],9.76
same,glycan array binding signal (z-score),[25],-0.038
same,glycan array binding signal (z-score),[26],2.4
same,glycan array binding signal (z-score),[27],5.5
same,glycan array binding signal (z-score),[28],0.853
same,glycan array binding signal (z-score),[29],-0.881
same,glycan array binding signal (z-score),[30],-0.08

# Reference: the supplement of paper PMC8728848
